Compound activity as filed in PubChem BioAssay.
CRE-bla Fsk – Cell signaling CRE-BLA (Fsk stim); CHO CRE-bla reporter (cAMP response element driving beta-lactamase), forskolin EC10, beta-lactamase ratio; Potency, µM (doses to about 38.2 µM), inactives show top-dose activity change, negative = inhibition, hits mostly activators; hit rate 2.5% among 71,000; AID 662, 2007; active = well fitted activation curve with a large enough effect in the signal ratio, with a control signal flat, not every such curve was filed as active; inconclusive = small, poorly fitted or top-dose-only effect, or effect the other way, or a change in a side signal; the % refers to the signal ratio; also: % of control where 0% means no effect
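Titrated compounds plus EC10 NKH 477 on CHO CRE-bla cells, 3 h, 37 °C. CCF4, 2 h RT. Ratio 460/530 nm → AC50.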
p53ts 32C tox – qHTS Screen for Compounds that Selectively Target Cancer Cells with p53 Mutations: Cytotoxicity of p53ts Cells at the Permissive Temperature. H1299-p53A138V at 32C, ATP luminescence viability, 24 h. Potency, µM (top dose mostly 46.1 µM), for the others: at the highest dose activity change, negative = cytotoxicity, hits mostly cytotoxic. hit rate 0.93% among 130,000;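 also: 0% = DMSO and -100% = full killing by reference compound; nearly all actives have a fitted effect of over 55% in size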
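ATP-content luminescence (ATPlite) read-out after 24 h compound exposure at 32C in H1299-p53A138V cells (600/well). Tested up to 46 uM. Normalized to DMSO (0%) and 100 uM tamoxifen (100% killing); Hill-fit AC50.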
IkB sig inh – IkB Signaling | ABC-DLBCL IkBa-CBG/CBR dual luciferase ratio, 4 h; response scale: scaled: untreated 0%, proteasome inhibitor 100% | Potency, µM (doses to about 57.1 µM), for inactives: top-dose IkBa stabilization activation | hit rate 0.04% among 110,000 | AID 445, 2006; active = well fitted curve in the direction sought with a large enough effect in the signal ratio, not every such curve was filed as active; inconclusive = small, poorly fitted or top-dose-only effect, or a change in a side signal; the % refers to the signal ratio;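 also: the direction sought is a rising ratio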
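Curves were fitted separately to fusion (green), unfused (red) and ratio luminescence, then classed by r2, magnitude and activity. Cells: OCI-Ly3, 4 h compound plus doxycycline at 37C; 10 uM MG-132 defined full response.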
p53ts 39C kill – qHTS Screen for Compounds that Selectively Target Cancer Cells with p53 Mutations: Cytotoxicity of p53ts Cells at the Nonpermissive Temperature; H1299-p53A138V viability at 39C, ATP luminescence, 24 h; Potency, µM (series often up to 46.1 µM), for inactives: at the top dose activity change, negative = cell killing, most hits filed as cytotoxic; hit rate 1.5% among 130,000; AID 902, 2007; also: % is scaled to controls: 0 for no effect and ±100 for the full control effect; nearly all actives have a fitted effect of over 55% in size
Peg3 imprint – qHTS Assay for Compounds that Induce Erasure of Genomic Imprints; Potency, µM (top dose mostly 60.7 µM), without a hit: at the top dose activity change, positive = activation, most hits filed as activators; mouse ES Peg3-LacZ reporter, beta-gal luminescence, 40 h; hit rate 0.02% among 110,000; AID 1948, 2009
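Imprint erasure is scored as LacZ activity from the silenced maternal Peg3 allele in feeder-free female ES cells cultured 40 h with LIF. Luminescence is normalized to in-plate negative controls and fitted to the Hill equation.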
Numbers without * were called inactive; ? = inconclusive; / = no result given; [ ] = remark or other dose. Sampled rows, rich in hits. Any-hit rate of the full collection: about 3%. Unless noted, calls follow the shape of the dose curve; as a rule, active = well fitted curve in the direction sought with a large enough effect; inconclusive = small, poorly fitted or top-dose-only effect, or another doubt; inactive = no such curve, though single readings can be large; an effect the other way counts as inactive or inconclusive. Potency is read from the fitted curve at half-maximal effect.

SMILES	CRE-bla Fsk	p53ts 32C tox	IkB sig inh	p53ts 39C kill	Peg3 imprint
O=C(Nc1ccc2nc(-c3cccs3)c(-c3cccs3)nc2c1)N1CCOCC1	10µM*	5%	?	4%	-13%
CC1=C(c2ccc(C)c(C)c2)S(=O)(=O)N=C1N1CCC(C(=O)Nc2ccc(Cl)cc2)CC1	/	-28%	?	-17%	-9%[10.9 µM]
O=C(CCC1N=C2c3ccccc3N=C(SCC(=O)Nc3cccc(Cl)c3)N2C1=O)NCc1ccco1 (centres undefined)	/	-4%	?	-10%	-5%[10.9 µM]
COc1ccccc1OCCn1c(NC(=O)c2ccccc2Cl)nc2ccccc21	/	-8%	?	1%	-9%[10.9 µM]
Oc1ccc(NCc2ccc(OCc3ccccc3)cc2)cc1	/	?	?	20µM*	-54%[10.9 µM]
COc1cc(NC(=O)CCS(=O)(=O)c2nc(-c3cccs3)cc(C(F)(F)F)n2)cc(OC)c1OC	/	-19%	?	13µM*	-8%[10.9 µM]
COc1cccc(C(=O)Nc2nc3c(s2)CCCC3)c1	/	10µM*	?	13µM*	-51%[10.9 µM]
CCN1CCN(c2cc(C)c3cc(NC(=O)/C=C/c4ccc(OCCC(C)C)cc4)ccc3n2)CC1	/	12%	?	6.3µM*	-32%[10.9 µM]
CSc1ccc(CCNC(=O)NCc2noc3ccccc23)cc1	/	5%	?	-7%	-11%[10.9 µM]
Cc1cccc(N2CCN(C(=O)C3CCCN(S(=O)(=O)c4cccc5nsnc45)C3)CC2)c1C (centres undefined)	/	-3%	?	-5%	8%[10.9 µM]
C=CC(C1=CC(=O)C(OC)=CC1=O)c1ccccc1 (centres undefined)	/	13µM*	/	100%	-50%
COc1ccc(-c2nc3ccccc3n2Cc2ccc(C(C)C)cc2)cc1	/	28%	?	18µM*	-16%[10.9 µM]
CC(=O)Nc1ccc(NC(=O)CCc2c(C)nc3c(c(C)nn3-c3ccc(C)cc3)c2C)cc1	/	-7%	?	7.9µM*	11%[10.9 µM]
CCOC(=O)c1ccc(N2C(=O)c3n[nH]c(-c4cccs4)c3C2c2cccc(F)c2)cc1 (centres undefined)	/	17%	?	6.3µM*	-7%[10.9 µM]
Cc1ccc2nc(-c3c[nH]c4ccccc34)c(Nc3ccccc3)n2c1	/	-5%	?	-22%	-4%[10.9 µM]
COc1ccc(-n2c(=O)c3ccc(C(=O)NCc4ccc(C)cc4)cc3n(CC(=O)Nc3ccc(C)cc3)c2=O)cc1	/	?	1%	5µM*	-15%[10.9 µM]
Fc1ccc(Nc2ncnc3onc(-c4cccc(Cl)c4)c23)c(F)c1	/	-4%	?	-19%	-8%[10.9 µM]
COCCn1c(N)c(C(=O)OCc2ccccc2)c2nc3ccccc3nc21	10µM*	16%	?	-6%	-16%
CCOC(=O)c1c(NC(=O)CSc2nnc(-c3cccnc3)n2Cc2ccco2)sc(C)c1C	4µM*	3%	?	-6%	-16%
Cc1ccc(-c2nnc(SCC(=O)Nc3ccccc3F)o2)cc1	-5%	5µM*	?	2.5µM*	-91%
Cc1cccc(OCc2nc(CC(=O)Nc3ccc(Cl)cc3)cs2)c1	/	-4%	?	16%	5%[10.9 µM]
COc1cccc(Cn2c(=O)c(CCc3ccccc3)nc3cnc(N4CCOCC4)nc32)c1	2µM*	11%	3%[11.4 µM]	17%	?
CCc1c2c(nc3ccc(OC(=O)N4CCC(N5CCCCC5)CC4)cc13)-c1cc3c(c(=O)n1C2)COC(=O)[C@]3(O)CC	/	-25%	/	-19%	-16%
COCn1c(-c2ccc(OC)cc2)nc2ccccc21	/	7.9µM*	/	11µM*	/
Cc1ccc(C(=O)Oc2c(S(=O)(=O)c3ccccc3)c(C)nn2-c2ccccc2)cc1	/	10%	?	-4%	-3%[10.9 µM]
Cc1ccn2c(=O)c(C(=O)NC(C)c3ccccc3)c(O)nc2c1 (centres undefined)	/	-14%	3%	1%	-8%[10.9 µM]
Cc1cc(N2CCOCC2)c2c(N)c(Br)cc(C)c2n1	0.79µM*	7%	-2%	-2%	-3%
O=c1c(-c2ccc(F)cc2)nc2cnc(Nc3ccccc3)nc2n1C[C@H]1CCCO1	0.25µM*	-1%	0%[11.4 µM]	-7%	?
Cc1ccccc1OCC(=O)Nc1ccc2nc(SCC(=O)N3CCc4ccccc43)sc2c1	/	-2%	0%	-4%	-11%[10.9 µM]
